PubChem BioAssay (Tox21)
Values joined by “and” are separate entries in the source; they are usually repeats but may differ in a detail not shown here. Equal entries are not always repeated. Inconclusive results are not listed. Where a call stands in place of a potency, no number is given. Where a structure was tested more than once in an assay, its records may differ in their call. Active and inactive are the calls of the source. Unless noted, the call rests on the fitted dose curve; in most records, active means well fitted curve in the direction sought with a large enough effect in the repeat runs; inconclusive means weak or mixed curves; inactive means no such curve, though single readings can be large; an effect the other way counts as inactive or inconclusive.

Assays:
[1] = qHTS assay to identify small molecule antagonists of the glucocorticoid receptor (GR) signaling pathway - cell viability counter screen (AID 720693); further: nearly all actives have a fitted effect of over 55% in size
[2] = qHTS assay for identifying genotoxic compounds that show differential cytotoxicity against isogenic chicken DT40 cell lines with known DNA damage response pathways - wild type cell line (AID 743012); further: nearly all actives have a fitted effect of over 60% in size; further: potency means the concentration at half of the fitted maximal effect
Outline: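 Cytotoxicity in repair-proficient parental chicken DT40 cells serves as the comparator for Rad54/Ku70- and Rev3-deficient lines. Cells were exposed to compounds for 40 h at 37 C/5% CO2, and ATP-based luminescence (CellTiter-Glo) measured viability.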

[3] = qHTS assay to identify small molecule antagonists of the androgen receptor (AR) signaling pathway - cell viability counter screen (AID 743033; further: nearly all actives have a fitted effect of over 45% in size; further: potency means the concentration at half of the fitted maximal effect)
[4] = target: Androgen receptor (Homo sapiens) (UniProt P10275); assay: qHTS assay to identify small molecule agonists of the androgen receptor (AR) signaling pathway (AID 743036; active means well fitted activation curve with a large enough effect in the signal ratio in the repeat runs, with a control signal flat, not every such curve was filed as active; the % refers to the signal ratio)
Chain of Androgen receptor (Homo sapiens) (P10275 whole entry, looked up): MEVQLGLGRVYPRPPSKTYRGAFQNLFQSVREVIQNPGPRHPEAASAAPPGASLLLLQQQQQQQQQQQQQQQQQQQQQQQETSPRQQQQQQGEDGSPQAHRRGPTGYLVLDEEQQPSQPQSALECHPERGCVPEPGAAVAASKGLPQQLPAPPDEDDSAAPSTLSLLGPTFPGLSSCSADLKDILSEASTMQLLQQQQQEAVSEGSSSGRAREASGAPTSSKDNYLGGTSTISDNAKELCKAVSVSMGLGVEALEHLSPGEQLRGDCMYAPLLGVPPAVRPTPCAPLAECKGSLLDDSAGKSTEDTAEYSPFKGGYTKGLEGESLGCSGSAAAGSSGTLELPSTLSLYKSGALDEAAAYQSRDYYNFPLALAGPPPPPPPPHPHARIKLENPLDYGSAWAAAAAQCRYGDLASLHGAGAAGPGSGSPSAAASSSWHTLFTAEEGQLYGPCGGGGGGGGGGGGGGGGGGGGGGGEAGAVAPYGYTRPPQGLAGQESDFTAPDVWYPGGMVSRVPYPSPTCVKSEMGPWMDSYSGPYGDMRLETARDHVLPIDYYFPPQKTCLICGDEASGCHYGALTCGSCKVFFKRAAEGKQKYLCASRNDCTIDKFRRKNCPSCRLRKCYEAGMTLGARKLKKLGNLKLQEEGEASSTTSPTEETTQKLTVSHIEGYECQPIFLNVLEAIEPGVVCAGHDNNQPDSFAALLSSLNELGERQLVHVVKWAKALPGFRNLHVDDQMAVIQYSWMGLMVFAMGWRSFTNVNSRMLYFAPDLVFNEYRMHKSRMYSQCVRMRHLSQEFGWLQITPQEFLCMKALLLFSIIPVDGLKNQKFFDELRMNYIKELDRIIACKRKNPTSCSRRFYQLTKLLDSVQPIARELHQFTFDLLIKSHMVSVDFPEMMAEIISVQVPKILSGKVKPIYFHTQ
Outline: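 In this Tox21 qHTS, 2,000 HEK293 AR-bla cells per well were incubated with compounds for 16 h at 37C and 5% CO2. Fluorescence intensity was recorded 2 h after adding LiveBLAzer B/G FRET substrate at room temperature.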

[5] = qHTS assay to identify small molecule antagonists of the androgen receptor (AR) signaling pathway using the MDA cell line - cell viability counter screen (AID 743041; further: nearly all actives have a fitted effect of over 45% in size)
Outline: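 Compound exposure lasted 16 h at 37C in MDA-kb2 AR-luc cells stimulated with R1881. Protease-based CellTiter-Fluor reagent was applied for the final 30 min and fluorescence measured.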

[6] = target: Androgen receptor (Homo sapiens) (UniProt P10275); assay: qHTS assay to identify small molecule antagonists of the androgen receptor (AR) signaling pathway using the MDA cell line (AID 743042; further: nearly all actives have a fitted effect of over 55% in size)
Outline: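 MDA-kb2 breast carcinoma cells carrying MMTV-luciferase (AR/GR responsive) were co-treated with compounds and the agonist R1881 for 16 h at 37C. Inhibition read as ONE-Glo luminescence; CellTiter-Fluor fluorescence measured in parallel for cytotoxicity.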

[7] = qHTS assay for identifying genotoxic compounds that show differential cytotoxicity against isogenic chicken DT40 cell lines with known DNA damage response pathways - Rev3 mutant cell line (AID 743014); further: nearly all actives have a fitted effect of over 55% in size; further: potency means the concentration at half of the fitted maximal effect
[8] = qHTS assay for identifying genotoxic compounds that show differential cytotoxicity against isogenic chicken DT40 cell lines with known DNA damage response pathways - Rad54/Ku70 mutant cell line (AID 743015); further: nearly all actives have a fitted effect of over 60% in size; further: potency means the concentration at half of the fitted maximal effect
[9] = target: Androgen receptor (Homo sapiens) (UniProt P10275); assay: qHTS assay to identify small molecule antagonists of the androgen receptor (AR) signaling pathway (AID 743035; active means well fitted inhibition curve with a large enough effect in the signal ratio in the repeat runs, not every such curve was filed as active; the % refers to the signal ratio)
Outline: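 Steps: seed AR-UAS-bla GripTite HEK293 cells, incubate 4 h at 37C; pin in test compound, then add agonist R1881; incubate 16 h at 37C; add LiveBLAzer B/G FRET substrate, 2 h at room temperature; read fluorescence.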

[10] = target: Androgen receptor (Homo sapiens) (UniProt P10275); assay: qHTS assay to identify small molecule agonists of the androgen receptor (AR) signaling pathway using the MDA cell line (AID 743040; further: nearly all actives have a fitted effect of over 20% in size)
Outline: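 Testing was done with the MDA-kb2 AR-luc line, a human breast carcinoma stably transfected with MMTV-luciferase containing AR and GR response elements. Cells were exposed 16 h at 37C before ONE-Glo luminescence detection.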

Cc1cc(=O)[nH]o1
Potency [1]: inactive
Potency [2]: inactive
Potency [3]: inactive
outcome [4]: inactive
Potency [5]: inactive
Potency [6]: inactive

CCCCc1c(C)nc(NCC)nc1OS(=O)(=O)N(C)C
Potency [1]: inactive
Potency [7]: 19.3 µM (active)
Potency [8]: 15.4 µM (active)
Potency [3]: inactive
Potency [5]: inactive

C/C=C/C=O
Potency [1]: inactive
Potency [7]: inactive
Potency [8]: inactive
Potency [3]: inactive
Potency [5]: inactive

CCOC(=O)[C@]1(c2ccccc2)Oc2ccccc2[C@@H]1N
Potency [1]: inactive
Potency [7]: 4.86 µM (active)
Potency [8]: 24.3 µM (active)

C=COC(C)=O
Potency [1]: inactive
Potency [7]: inactive
Potency [8]: inactive
Potency [3]: inactive
Potency [5]: inactive

CCCCNP(N)(N)=S
Potency [1]: inactive
Potency [7]: inactive
Potency [8]: inactive
Potency [3]: inactive
Potency [5]: inactive

Cn1sc(Cl)cc1=O
Potency [1]: inactive
Potency [7]: inactive and 21.7 µM (active)
Potency [8]: inactive and 54.5 µM (active)
Potency [3]: inactive
Potency [5]: inactive

c1ccc(C2CC2)c(OCC2=NCCN2)c1
Potency [1]: inactive
Potency [2]: inactive
Potency [8]: inactive
Potency [3]: inactive
Potency [9]: inactive
outcome [4]: inactive
Potency [5]: inactive
Potency [6]: inactive

O=Cc1ccc2c(c1)OCO2
Potency [1]: inactive
Potency [7]: inactive
Potency [8]: inactive
Potency [3]: inactive
Potency [5]: inactive

Cc1ccc2ccccc2c1
Potency [1]: inactive
Potency [7]: inactive
Potency [8]: inactive
Potency [3]: inactive
Potency [9]: inactive
outcome [4]: inactive
Potency [5]: inactive
Potency [6]: inactive

CCCCCCC#N
Potency [1]: inactive
Potency [7]: inactive
Potency [8]: inactive
Potency [3]: inactive
Potency [5]: inactive

OCCCBr
Potency [1]: inactive
Potency [7]: inactive
Potency [8]: inactive
Potency [3]: inactive
Potency [5]: inactive

CCOP(O)OCC
Potency [1]: inactive
Potency [7]: inactive
Potency [8]: inactive
Potency [3]: inactive
Potency [5]: inactive

N#C/C(N)=C(/N)C#N
Potency [1]: inactive
Potency [2]: inactive
Potency [8]: inactive
Potency [3]: inactive
Potency [5]: inactive

CCC(Br)(CC)C(=O)NC(N)=O
Potency [1]: inactive
Potency [7]: 54.5 µM (active)
Potency [8]: inactive
Potency [3]: inactive
Potency [5]: inactive

CC(C)=CCOc1c2occc2cc2ccc(=O)oc12
Potency [1]: inactive
Potency [2]: 26.6 µM (active)
Potency [3]: inactive
Potency [9]: inactive
outcome [4]: inactive
Potency [10]: inactive
Potency [5]: inactive
Potency [6]: inactive

C=CCCl
Potency [1]: inactive
Potency [2]: inactive
Potency [8]: inactive
Potency [3]: inactive
Potency [5]: inactive

CS/C(C)=N/OC(=O)N(C)SN(C)C(=O)O/N=C(\C)SC
Potency [9]: inactive
outcome [4]: inactive
Potency [10]: inactive

CCCCCC[N+](=O)[O-]
Potency [9]: inactive
outcome [4]: inactive

COC1=CC(=O)O[C@@H](CCc2ccccc2)C1
Potency [10]: inactive

O=C1c2ccccc2C(=O)C1C(=O)C(c1ccccc1)c1ccccc1
Potency [1]: inactive
Potency [3]: inactive
Potency [5]: inactive

N#Cc1cc(I)c(O)c(I)c1
Potency [7]: 68.6 µM (active)
Potency [3]: 49 µM (active)
Potency [10]: inactive

CC1(C)CCC(Cc2ccc(Cl)cc2)C1(O)Cn1cncn1 (stereo not drawn)
Potency [7]: 15.4 µM (active)
Potency [8]: 27.3 µM (active)

Clc1cc(C(Cl)(Cl)Cl)cnc1Cl
Potency [2]: inactive
Potency [7]: inactive
Potency [8]: inactive
Potency [3]: inactive
Potency [5]: inactive

O=C1C(=O)c2cccc3cccc1c23
Potency [7]: 1.72 µM (active)
Potency [8]: 2.43 µM (active)
Potency [5]: inactive

C=CC[C@]1(O)CC[C@H]2[C@@H]3CCC4=CC(=O)CCC4=C3C=C[C@@]21C
Potency [2]: 9.44 µM (active)
Potency [7]: 16.8 µM (active)
Potency [8]: 10.6 µM (active)
Potency [3]: inactive
Potency [5]: inactive

CN1C(=O)C(O)N=C(c2ccccc2)c2cc(Cl)ccc21 (stereo not drawn)
Potency [1]: inactive
Potency [3]: inactive
Potency [5]: inactive
